Experimental data: the supplement of paper PMC11018630
Structures can show the parent of a compound that is named as a salt. ± gives the standard deviation of the averaged measurements. The full ranking holds about 1,100 compounds; the median of “day of extracellular matrix detachment from plate” is about 16, and the lowest 2% start at about 10. The sample holds the lowest values, similar compounds and a random draw of the others, so the mix is not that of the screen.

Test system: RDEB dermal fibroblasts EB71
Test: day of extracellular matrix detachment from plate (days); higher = delayed detachment (less fibrotic matrix)
Conditions: compound concentration: 10 uM

In order of falling “day of extracellular matrix detachment from plate” value:
1. Clc1ccc2c(c1)CCc1cccnc1C2=C1CCNCC1 [Desloratadine]  28
2. O=C(O[C@H]1CN2CCC1CC2)N1CCc2ccccc2[C@@H]1c1ccccc1 [Solifenacin succinate]  27.3 ± 2.9
3. Clc1ccc(Nc2nnc(Cc3ccncc3)c3ccccc23)cc1 [Vatalanib (PTK787) 2HCl]  25
4. CO[C@H]1C[C@@H]2CC[C@@H](C)[C@@](O)(O2)C(=O)C(=O)N2CCCC[C@H]2C(=O)O[C@H]([C@H](C)C[C@@H]2CC[C@@H](OCCO)[C@H](OC)C2)CC(=O)[C@H](C)/C=C(\C)[C@@H](O)[C@@H](OC)C(=O)[C@H](C)C[C@H](C)/C=C/C=C/C=C/1C [Everolimus (RAD001)]  25
5. NC(=O)C(c1ccccc1)(c1ccccc1)[C@@H]1CCN(CCc2ccc3c(c2)CCO3)C1 [Darifenacin HBr]  23.2 ± 7.2
6. CN(C)[C@@H]1C(O)=C(C(N)=O)C(=O)[C@@]2(O)C(O)=C3C(=O)c4c(O)ccc(Cl)c4[C@@](C)(O)[C@H]3C[C@@H]12 [Chlortetracycline HCl]  23 ± 6.9
7. CN1CCOC(c2ccccc2)c2ccccc2C1 (stereo not drawn) [Nefopam HCl]  20
8. C[C@]12CC[C@H](O)CC1=CC[C@@H]1[C@@H]2CC[C@]2(C)C(n3cnc4ccccc43)=CC[C@@H]12 [Galeterone]  20 ± 1.7
9. CN1CCC(=C2c3ccccc3CCn3c(C=O)cnc32)CC1 [Alcaftadine]  19.3 ± 2.5
10. N=C(N)NC(=N)N1CCOCC1 [Moroxydine HCl]  19.3 ± 6.3
11. CCCCN1CCCCC1C(=O)Nc1c(C)cccc1C (stereo not drawn) [Bupivacaine HCl]  19.3 ± 6.3
12. CC1(C)CCC(C)(C)c2cc(NC(=O)c3ccc(C(=O)O)cc3)ccc21 [Tamibarotene]  19
13. C[C@@H]1O[C@@H](OC[C@H]2O[C@@H](Oc3c(-c4ccc(O)c(O)c4)oc4cc(O)cc(O)c4c3=O)[C@H](O)[C@@H](O)[C@@H]2O)[C@H](O)[C@H](O)[C@H]1O [Rutin]  18.3 ± 8.1
14. Nc1ccc(S(=O)(=O)Nc2ncccn2)cc1 [Sodium sulfadiazine]  18.2 ± 3.1
15. COc1ccc(CNc2nc(N3CCC[C@H]3CO)ncc2C(=O)NCc2ncccn2)cc1Cl [Avanafil]  18
16. Cc1cc(C#N)cc(C)c1Oc1nc(Nc2ccc(C#N)cc2)nc(N)c1Br [Etravirine (TMC125)]  18
17. Cc1ccc([C@@H]2O[C@H](CO)[C@@H](O)[C@H](O)[C@H]2O)cc1Cc1ccc(-c2ccc(F)cc2)s1 [Canagliflozin]  18
18. OCCOCCN1CCN(C(c2ccccc2)c2ccc(Cl)cc2)CC1 (stereo not drawn) [Hydroxyzine 2HCl]  18
19. CC[C@@H]1/C=C(\C)C[C@H](C)C[C@H](OC)[C@H]2O[C@@](O)(C(=O)C(=O)N3CCCC[C@H]3C(=O)O[C@H](/C(C)=C/[C@@H]3CC[C@H](Cl)[C@H](OC)C3)[C@H](C)[C@@H](O)CC1=O)[C@H](C)C[C@@H]2OC [Pimecrolimus]  17.7 ± 4
20. O=C(O)c1cc(/N=N/c2ccc(O)c(C(=O)O)c2)ccc1O [Olsalazine Sodium]  17.3 ± 2.9
21. O=c1ccc2ccc(OCCCCN3CCN(c4cccc5sccc45)CC3)cc2[nH]1 [Brexpiprazole]  17
22. C#C[C@]1(O)CC[C@H]2[C@@H]3CCC4=CCCC[C@@H]4[C@H]3C(=C)C[C@@]21CC [Desogestrel]  17
23. CC[C@H]1[C@@H](O)[C@@H]2[C@H](CC[C@]3(C)[C@@H]([C@H](C)CCC(=O)O)CC[C@@H]23)[C@@]2(C)CC[C@@H](O)C[C@@H]12 [Obeticholic Acid]  16.3 ± 1.1
24. Clc1ccc(CCC(Cn2ccnc2)Sc2c(Cl)cccc2Cl)cc1 (stereo not drawn) [Butoconazole nitrate]  16
25. CC(C)NC[C@H](O)COc1ccc(CCOCC2CC2)cc1 [Levobetaxolol HCl]  16 ± 3.5
26. Cc1cc(-n2c(=O)[nH]c(=O)n(C)c2=O)ccc1Oc1ccc(SC(F)(F)F)cc1 [Toltrazuril]  15.7 ± 2.9
27. CC(C)[C@H](N)C(=O)OCCOCn1cnc2c(=O)nc(N)[nH]c21 [Valaciclovir HCl]  15.7 ± 6.3
28. CCOC(=O)CC(=O)N1CCSC1COc1ccccc1OC (stereo not drawn) [Moguisteine]  15.3 ± 2.3
29. CNC(=O)[C@H](Cc1c[nH]c2ccccc12)NC(=O)[C@@H](CC(=O)NO)CC(C)C [Ilomastat (GM6001, Galardin)]  15
30. O=C([O-])c1ccccc1O.[Na+] [Sodium salicylate]  14
31. CCCS(=O)(=O)Nc1ccc(F)c(C(=O)c2c[nH]c3ncc(-c4ccc(Cl)cc4)cc23)c1F [Vemurafenib (PLX4032, RG7204)]  14 ± 1.7
32. OCCOc1ccc(/C(=C(/CCCl)c2ccccc2)c2ccccc2)cc1 [Ospemifene]  13
33. Cc1ccc(C(=O)C(C)CN2CCCCC2)cc1 (stereo not drawn) [Tolperisone HCl]  13
34. CC(C)/N=c1\cc2n(-c3ccc(Cl)cc3)c3ccccc3nc-2cc1Nc1ccc(Cl)cc1 [Clofazimine]  13
35. CO[C@H]1/C=C/O[C@@]2(C)Oc3c(C)c(O)c4c(O)c(c(/C=N/N5CCN(C)CC5)c(O)c4c3C2=O)NC(=O)/C(C)=C\C=C\[C@H](C)[C@H](O)[C@@H](C)[C@@H](O)[C@@H](C)[C@H](OC(C)=O)[C@@H]1C [Rifampin]  12
36. Nc1ccc(S(=O)(=O)Nc2ncccn2)cc1 [Sulfadiazine]  12
37. Oc1cc(O)c(Cl)cn1 [Gimeracil]  12
38. CNC[C@H](O)[C@@H](O)[C@H](O)[C@H](O)CO [Meglumine]  12
39. Cc1cccc(CN2CCN(C(c3ccccc3)c3ccc(Cl)cc3)CC2)c1 (stereo not drawn) [Meclizine 2HCl]  12
40. CNC(=O)[C@@H](NC(=O)[C@H](CC(C)C)[C@H](O)C(=O)NO)C(C)(C)C [Marimastat(BB-2516)]  11.7 ± 1.1
41. O=C(O)COCCN1CCN(C(c2ccccc2)c2ccc(Cl)cc2)CC1 (stereo not drawn) [Cetirizine DiHCl]  10.3 ± 1.1
42. CNC(=O)[C@H](Cc1ccccc1)NC(=O)[C@H](CC(C)C)[C@H](CSc1cccs1)C(=O)NO [Batimastat (BB-94)]  9 ± 1.7
43. C=C(c1ccc(C(=O)O)cc1)c1cc2c(cc1C)C(C)(C)CCC2(C)C [Bexarotene]  9
